# phage Ecoli inh = E. coli growth loss with phage present. growth absorbance. inhibition, % at 11.9 µM. actives 0.26% (n = 360,000). AID 651602; in the data active = inhibition above about 11%
# E coli growth-1 = inhibitors of Escherichia coli growth. OD600, 23 h; active compounds read low. AID 1053175. actives 0.21% (n = 330,000). OD600 absorbance (no concentration beside the values);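 active = OD600 absorbance below the run mean of sample wells minus 3.6 SD, in any replicate, cut at about 0.56 in these data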
# E coli growth-2 = reduces bacterial viability in AddAB counter-screen | actives 0.27% (n = 330,000) | inhibition, % at 11.9 µM | E. coli V3065 growth, OD600 absorbance, 18 h;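 active = inhibition above the campaign's mean inhibition across all tested compounds plus 3 SD, cut at about 9.9% in these data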;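 also: uninfected addAB+ strain grown without phage in ampicillin broth; 0% = DMSO wells and 100% = ciprofloxacin 0.95 µg/ml wells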
# AddAB inh = less growth of phage-infected E. coli with AddAB | inhibition, % at 11.9 µM | E. coli expressing H. pylori AddAB, absorbance growth | actives 0.29% (n = 330,000); in the data active = inhibition above about 12%;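 also: 0% = vehicle wells of infected cells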
# Tat transport = E. coli Tat transport inhibition | E. coli MC4100 TorA-mCherry Tat export, fluorescence | inhibition, % at 10 µM | actives 0.036% (n = 340,000) | AID 488895;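 active = mean replicate inhibition at least 50% and at least half of replicates individually reaching 50%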;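 also: exported cargo escapes ClpAP degradation while cytoplasmic cargo is degraded and loses fluorescence; 0% = median of neutral control wells and 100% = median of NaSCN control wells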
# AddAB conf = growth loss of T4-infected E. coli expressing H. pylori AddAB, confirmed; shares compounds with AddAB inh; E. coli V3065 expressing H. pylori AddAB, T4 phage, OD; T4 phage with gene 2 nonsense mutations; inhibition, % at 11.9 µM; actives 64% (n = 880); AID 488942;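 active = mean inhibition above a set limit taken from the earlier primary screen, cut at about 13% in these data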;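 also: higher means less bacterial growth since AddAB block lets phage replicate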
# RecBCD counter = counter-screen: growth loss of RecBCD+ E. coli with mutant T4 phage; shares compounds with AddAB inh; E. coli V66 + mutant T4 phage, OD growth; inhibition, % at 11.9 µM; actives 73% (n = 880);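 active = mean inhibition above the mean of solvent-only control wells plus 3 SD, cut at about 4% in these data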;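 also: optical density read after an 18 h incubation at 37 °C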
# bact viab count = reduces bacterial viability, AddAB inhibitor counter-screen | actives 35% (n = 880) | inhibition, % at 11.9 µM | absorbance (AddAB counterscreen) | shares compounds with AddAB inh; in the data active = inhibition above about 25%
# Starred values were filed as active, the others as inactive; ? = inconclusive; / = no result given. Only some compounds are listed: those with a hit (about 0.51% of all), similar ones and a draw of the others.
SMILES,phage Ecoli inh,E coli growth-1,E coli growth-2,AddAB inh,Tat transport,AddAB conf,RecBCD counter,bact viab count
CC(=NOC(=O)Nc1ccccc1)c1ccc(C)cc1,/,0.636,/,/,/,/,/,/
NC(=O)NN=Cc1coc2ccc3ccccc3c2c1=O,/,0.695,/,/,/,/,/,/
O=C(CCN1C(=O)/C(=C\c2ccccc2)SC1=S)NNC(=O)c1ccccc1O,8.0,0.718,9.4,15.6*,11.7,3.5,5.0*,4.3
Oc1ccc(CN2CCN(c3ccccc3)CC2)c2cccnc12,/,0.616,2.2,3.1,1.6,/,/,/
COC(=O)C1=C(C)N(Cc2ccccc2)C(=NCCc2ccccn2)NC1c1cccc(F)c1 (stereo not given),/,0.69,/,/,/,/,/,/
O=C(Nc1nc(-c2cccs2)c(C(=O)C(F)(F)F)s1)c1ccco1,6.1,0.672,95.9*,98.7*,1.4,-3.2,-0.1,-1.3
NC(=S)NN=Cc1cn(CCC(=O)O)nc1-c1cccc(Br)c1,/,0.699,/,/,/,/,/,/
NC(N)=NN=Cc1cccc(Cl)c1Cl,/,0.637,/,/,/,/,/,/
O=C(Nc1cccc([N+](=O)[O-])c1)c1cccc(C(=O)Nc2cccc([N+](=O)[O-])c2)c1,1.5,/,-2.9,-2.4,-3.9,/,/,/
CCn1cc(C(=O)O)c(=O)c2cnc(N3CCN(C(=S)Nc4ccccc4)CC3)nc21,1.4,0.444*,49.7*,98.0*,-2.7,4.9,0.9,1.2
CCn1cc(C(=O)O)c(=O)c2cnc(N3CCN(C(=S)Nc4ccccc4C(F)(F)F)CC3)nc21,5.9,0.536,94.5*,98.0*,3.3,48.7*,2.1,23.1
Cn1c(-c2ccc3c(c2)OCO3)cnc1NCc1ccccc1,0.7,0.724,1.2,-0.3,4.2,/,/,/
Cc1ccccc1-c1nc(CN2CCC(C(=O)O)CC2)c(C)o1,1.4,0.705,5.6,20.4*,?,3.5,0.9,-2.5
Cc1nc(CC(=O)NN=Cc2ccc(OCC(=O)O)cc2)cs1,/,0.713,/,/,/,/,/,/
COc1ccc(CNC(=O)C2CCN(S(=O)(=O)c3cccc4cccnc34)CC2)cc1,2.6,0.689,2.1,13.5*,2.6,-5.7,0.2,-3.4
CC(=NNC(=O)CSc1nc2ccccc2s1)c1ccco1,/,0.7,/,/,/,/,/,/
O=c1c(O)c(-c2ccc(O)c(O)c2)oc2cc(O)cc(O)c12,5.7,0.599,9.6,13.3*,5.6,9.4,3.9,5.0
CN(Cc1ccccc1)C(=O)COC(=O)C1=NNC(=O)CC1,3.0,0.718,1.4,2.4,6.9,/,/,/
CCC(CC)c1nnc(NC(=O)CCN2C(=O)c3ccccc3C2=O)s1,2.1,0.757,-1.3,-0.2,3.2,/,/,/
Cc1ccc(S(=O)(=O)Oc2ccccc2C=NN=C(N)N)cc1,/,0.691,/,/,/,/,/,/
Cc1ccc(C)c(/C=C/C(=O)c2ccccc(=O)c2O)c1,7.7,0.671,11.9*,15.2*,-1.1,2.4,6.5*,-0.5
CCCCCC(=O)NCc1c(C(F)(F)F)nn(C)c1N1CCOCC1,0.5,0.715,96.8*,97.6*,0.4,-3.2,0.8,-0.4
COc1ccccc1CNC(=O)c1cc(S(=O)(=O)N2CCCC2)cn1C,3.6,0.714,99.2*,100.2*,-2.7,-3.3,0.2,-2.1
CCCCCCCCn1ccc(=N)cc1,2.5,0.611,10.1*,13.1*,-5.7,-2.9,-0.1,-1.8
O=C(NC(=S)NNC(=O)c1ccccc1O)c1ccccc1,9.9,0.577,10.4*,12.6*,?,10.5,17.1*,15.0
SMILES,phage Ecoli inh,E coli growth-1,E coli growth-2,AddAB inh,Tat transport,AddAB conf,RecBCD counter,bact viab count
COc1cc(NS(=O)(=O)c2ccc(NC(=S)NC(=O)c3sc4ccccc4c3Cl)cc2)ncn1,7.8,0.719,4.8,12.9*,5.7,-1.9,2.0,-0.4
Cc1ccc(/C=C/C(=O)Nc2ccc(S(N)(=O)=O)cc2)o1,-0.6,0.691,3.5,2.5,2.4,/,/,/
C=Cc1ccc(COC(=O)c2cn(CC)c3nc(C)ccc3c2=O)cc1,1.0,0.648,-1.0,1.8,1.6,/,/,/
O=C(NC(=S)NNC(=O)c1ccccc1O)c1cccs1,9.2,0.537,6.1,12.8*,2.8,22.1*,19.7*,13.4
COC(=O)NN=C(C)/C=C/c1ccccc1,/,0.726,/,/,/,/,/,/
COC(=O)c1cc(=O)n(CCc2ccccc2)c(=Nc2ccc(F)cc2)s1,2.0,0.791,98.5*,99.2*,4.0,0.4,0.7,-2.4
O=C(CCNC(=O)c1ccco1)Nc1cccc(Br)c1,3.2,0.674,2.2,14.3*,-7.3,6.9,3.5,1.2
CCn1cc(C(=O)O)c(=O)c2cc(F)c(N3CCN(S(=O)(=O)c4ccc(NC(=O)OC)cc4)CC3)cc21,4.4,0.0615*,17.9*,36.7*,7.1,100.9*,28.8*,100.5*
O=C(CCN1CCOCC1)c1ccccc1,2.4,0.618,-2.5,6.5,-30.1,/,/,/
O=C(Nc1ncccn1)c1ccc([N+](=O)[O-])o1,13.5*,0.49*,9.2,59.8*,6.5,95.9*,5.6*,18.2
Cn1cc2c(=O)n(N=Cc3ccccc3)cnc2n1,/,0.691,/,/,/,/,/,/
CCN(Cc1ccccc1)C(=O)Cn1cc2c(n1)CCCC2,2.0,0.72,3.4,12.4*,-4.7,1.1,-0.2,-3.7
Cc1nc2oc3c(=O)[nH]cnc3c2c2c1COC(C)(C)C2,0.1,0.676,-0.5,30.6*,0.2,-0.7,0.2,-2.9
COc1ccc(-c2oc3ccccc3c(=O)c2OCC(=O)O)cc1,3.4,0.677,-2.5,1.1,-2.7,/,/,/
O=C(Nc1ccccn1)c1ccc([N+](=O)[O-])o1,/,0.53,72.5*,98.2*,-10.6,56.8*,17.4*,62.3*
CCCCCCCCCCn1ccc(=N)cc1,7.9,0.448*,8.7,14.2*,-8.1,6.1,4.3*,6.0
CCOC(=O)CN=C1CC(C)(C)CC2=C1Sc1ncnc(N(C)C)c1N2,/,0.711,43.3*,19.8*,-3.9,0.8,0.5,-0.8
CC(=O)N1N=C(c2cccc([N+](=O)[O-])c2)OC1c1ccc(Br)cc1 (stereo not given),1.5,0.654,1.2,-0.8,15.9,/,/,/
Cc1cccc(C=NNC(=O)c2csnn2)c1,/,0.756,/,/,/,/,/,/
O=C(O)c1ccccc1NC(c1ccccc1)c1ccc2cccnc2c1O (stereo not given),9.7,/,/,/,12.1,/,/,/
Cc1ccc(C(=O)NNC(=S)NC(=O)c2ccco2)cc1,4.9,0.467*,8.6,12.7*,-10.9,7.0,10.4*,2.9
Cc1ccc2oc(N=C(N)NC(=O)C3CC3)nc2c1,/,0.652,/,/,/,/,/,/
